Experimental findings from PubChem BioAssay (Tox21) are described below.

The nature of test [1]: qHTS assay for small molecule agonists of the p53 signaling pathway (AID 651631; calls by dose curve; note: nearly all actives have a fitted effect of over 15% in size; note: potency is the fitted concentration of half-maximal effect). A digest of the protocol:
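Read-out is beta-lactamase FRET fluorescence measured 2 h after substrate addition at room temperature, in HCT-116 cells with a p53 response element-driven reporter exposed to compounds for 16 h at 37 °C.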
For orientation: Quantitative high-throughput screening tests each substance at several concentrations.

A short description of test [2]: qHTS assay for small molecules that induce genotoxicity in human embryonic kidney cells expressing luciferase-tagged ATAD5 (AID 651632). Note: nearly all actives have a fitted effect of over 15% in size. Note: potency is the fitted concentration of half-maximal effect. In short, it runs like this:
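Luminescent reporter readout, HEK293T ATAD5-luc line: 16 hr drug exposure (37C, 5% CO2) followed by Amplite, 30 min RT.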

Test [3] in a line: qHTS assay for small molecule agonists of the p53 signaling pathway - cell viability (AID 651633; calls by dose curve;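 note: p53RE-bla HCT reporter cells with a stable beta-lactamase p53 reporter; series mostly up to about 83 µM; nearly all actives have a fitted effect of over 30% in size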). A digest of the protocol:
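p53RE-bla cells were treated with compound for 16 hours at 37 C. Cytotoxicity was then measured as CellTiter-Glo luminescence after 30 min at room temperature.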

Test [4] in a line: qHTS assay for small molecules that induce genotoxicity in human embryonic kidney cells expressing luciferase-tagged ATAD5 - cell viability (AID 651634; calls by dose curve; note: nearly all actives have a fitted effect of over 25% in size). In short, it runs like this: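 Viability read: CellTiter-Fluor fluorescence, 30 min at 37C. Cells: HEK293T, luciferase-tagged ATAD5. Exposure: 15.5 hr, 37C, 5% CO2, compound or DMSO vehicle.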
The nature of test [5]: qHTS assay for small molecule disruptors of the mitochondrial membrane potential - cell viability (AID 720634; calls by dose curve;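 note: human HepG2 liver cancer cells; series mostly up to about 83 µM; nearly all actives have a fitted effect of over 20% in size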). A digest of the protocol:
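HepG2, 1 hr compound, 37 C. ATP luminescence via CellTiter-Glo, 30 min RT, same well as m-MPI.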

Test [6] can be described thus: qHTS assay for small molecule disruptors of the mitochondrial membrane potential (AID 720635). Note: potency is the fitted concentration of half-maximal effect. A digest of the protocol:
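HepG2 cells exposed to compound 1 hr at 37C, then Mito-MPS dye 30 min. Ratio read of aggregate (540/590 nm) versus monomer (490/535 nm) fluorescence.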

A short description of test [7]: qHTS assay to test for compound auto fluorescence at 590 nm (red) in HepG2 cells (AID 720674). In short, it runs like this: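 Seeding: 2,000 HepG2 cells/well, MEM/10% FBS, overnight 37 C. Dosing: compound vs DMSO. Incubation: 1 hr, 37 C, 5% CO2. Read: fluorescence 540 ex/590 em, Rose Bengal sodium as red reference.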
Test [8] in a line: qHTS assay to test for compound auto fluorescence at 535 nm (green) in HepG2 cells (AID 720675).
A short description of test [9]: qHTS assay to test for compound auto fluorescence at 460 nm (blue) in HEK293 cells (AID 720678). A digest of the protocol: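 Measured: blue fluorescence (Ex 405/Em 460 nm) of compound-treated HEK293 cells, incubated overnight at 37C with 5% CO2 and scaled to triamterene equivalents.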
The nature of test [10]: qHTS assay to test for compound auto fluorescence at 590 nm (red) in HEK293 cells (AID 720679). In short, it runs like this:
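Using HEK293 cells at 2,000 per well, the screen added 23 nL of each compound after cell attachment and incubated overnight (37C, 5% CO2). The plate reader then captured red-label fluorescence, Ex/Em 540/590nm.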

SMILES strings stand for the structures. Results filed as inconclusive are left out. Calls of active or inactive are those of the source. Unless noted, calls come from the whole dose curve; as a rule, active = well fitted curve in the direction sought with a large enough effect in the repeat runs; inconclusive = weak or mixed curves; inactive = no such curve, though single readings can be large; an effect the other way counts as inactive or inconclusive. Positions of bridges follow the written chain, without caps; N, C: chain ends. Non-standard residues stand in square brackets, D forms with d. Residues, ends and D or L forms follow the SMILES beside them. *: point of attachment. Dab(CH2SO3H) = N[C@@H](CCNCS(=O)(=O)O)C(=O)O; X3 = CC[C@@H](C)CCCCC(=O)*; Dab = NCC[C@H](N)C(=O)O

For the compound `NC(=S)NS(=O)(=O)c1ccc(N)cc1`, the Potency result in test [1], in test [2], in [3], in test [4], in test [5] and in test [6] was “inactive” throughout. The Potency result in [8] and in test [9] was “inactive” in each case. The result in [7] and in test [10] was inactive.
Regarding `CCOc1ccc(NC(=S)Nc2ccc(OCC)cc2)cc1`, the Potency result in test [1], in [2], in test [3], in [4], in [5] and in test [8] was “inactive” throughout. In addition, in [9], the Potency result is “inactive”. Besides, the Potency in test [6] was 11.9 µM (active). Also, the result in [7] and in test [10] was inactive.
Turning to `CC(CNC(=O)c1cccnc1)NC(=O)c1cccnc1` (centres undefined), the Potency entry in test [1], in test [2], in test [3], in test [4], in [5] and in [6] was “inactive” each time. The Potency result in test [8] and in test [9] was “inactive” each time. Further, the call in test [7] and in [10] was inactive.
As for `CN[C@H](CC(C)C)C(=O)N[C@H]1C(=O)N[C@@H](CC(N)=O)C(=O)N[C@H]2C(=O)N[C@H]3C(=O)N[C@H](C(=O)N[C@@H](C(=O)O)c4cc(O)cc(O)c4-c4cc3ccc4O)[C@H](O)c3ccc(c(Cl)c3)Oc3cc2cc(c3O[C@@H]2O[C@H](CO)[C@@H](O)[C@H](O)[C@H]2O[C@H]2C[C@](C)(N)C(O)[C@H](C)O2)Oc2ccc(cc2Cl)[C@H]1O` (some centres undefined), the Potency result in test [1], in test [2], in [3], in [4], in [5] and in test [6] was “inactive” throughout. Moreover, the Potency result in test [8] and in [9] was “inactive” in each case. Besides, the outcome in test [7] and in test [10] was inactive.
Consider `Cc1ccc(Cl)c(N)c1Cl`, for which the Potency entry in test [1], in test [2], in [3], in test [4], in test [5] and in test [6] was “inactive” each time. The Potency entry in test [8] and in test [9] was “inactive” each time. The call in test [7] and in test [10] was inactive.
As for `CC[C@@H](C)[C@H](N)C(=O)O`, the Potency entry in [1], in [2], in test [3], in test [4], in [5] and in [6] was “inactive” throughout. The Potency result in test [8] and in test [9] was “inactive” each time. Moreover, the compound was classed as inactive in test [7] and in [10].
In the case of `N=C(N)n1cccn1`, the Potency result in [1], in test [2], in test [3], in test [4], in test [5] and in test [6] was “inactive” each time. Moreover, the Potency entry in test [8] and in [9] was “inactive” in each case. The outcome in test [7] and in test [10] was inactive.
As to `CC[N+](CC)(CC)CCC(O)(c1ccccc1)C1CCCCC1` (centres undefined), the Potency result in test [1], in test [2], in test [3], in test [4], in [5] and in [6] was “inactive” in each case. In addition, the Potency result in test [8] and in test [9] was “inactive” throughout. In addition, the outcome in [7] and in [10] was inactive.
For `CC/C=C\C/C=C\C/C=C\C/C=C\C/C=C\C/C=C\CCC(=O)O`, the Potency result in [1], in [2], in [3], in test [4], in test [5] and in test [6] was “inactive” in each case. For the same compound, the Potency result in test [8] and in test [9] was “inactive” each time. In addition, the result in test [7] and in [10] was inactive.
Consider `CC(C)[C@H](NC(=O)[C@H](CC(=O)O)NC(=O)[C@H](CCCCN)NC(=O)[C@@H](N)CCCN=C(N)N)C(=O)N[C@@H](Cc1ccc(O)cc1)C(=O)O` (H-RKDVY-OH), for which the Potency entry in [1], in test [2], in [3], in test [4], in [5] and in test [6] was “inactive” each time. The Potency result in test [8] and in test [9] was “inactive” throughout. Moreover, the outcome in test [7] and in [10] was inactive.
As for `CNC(=O)C[C@@H](N)C(=O)N[C@@H](C(=O)N[C@@H]1C(=O)N2[C@@H]1SC(C)(C)[C@@H]2C(=O)O)c1ccc(O)cc1`, the Potency result in [1], in [2], in test [3], in test [4], in test [5] and in test [6] was “inactive” throughout. For the same compound, the Potency entry in test [8] and in test [9] was “inactive” throughout. Further, the compound was classed as inactive in [7] and in test [10].
As for `O=C1c2ccccc2CN2C(=O)c3ccccc3CN12`, the Potency result in [1], in test [2], in [3], in test [4], in [5] and in test [6] was “inactive” in each case. For the same compound, the Potency result in test [8] and in [9] was “inactive” in each case. In addition, the outcome in test [7] and in test [10] was inactive.
Turning to `CC(C)OC(=O)Nc1ccc2nc(-c3cscn3)[nH]c2c1`, the figures for the Potency in test [1], in test [2] and in [6] were 2.37 µM (active), 10.6 µM (active) and 9.87 µM (active), respectively. The Potency entry in [3], in test [4], in test [5], in [8] and in [9] was “inactive” in each case. For the same compound, the compound was called inactive in test [7] and in test [10].
Take `Cc1c(O)c(=O)ccn1C`: the Potency result in [1], in [2], in test [3], in test [4], in test [5] and in [6] was “inactive” throughout. Besides, the Potency result in test [8] and in test [9] was “inactive” each time. Moreover, the outcome in [7] and in test [10] was inactive.
Regarding `CC(C)CCC[C@@H](C)[C@H]1CC[C@H]2[C@@H]3CC[C@@H]4C[C@H](O)CC[C@]4(C)[C@H]3CC[C@]12C`, the Potency result in [1], in [2], in [3], in test [4], in [5] and in [6] was “inactive” in each case. Further, the Potency result in test [8] and in test [9] was “inactive” each time. The compound was classed as inactive in test [7] and in [10].
For `CC1=C(/C=C/C(C)=C/C=C/C(C)=C/C=C/C=C(C)/C=C/C=C(C)/C=C/C2=C(C)CCCC2(C)C)C(C)(C)CCC1`, the Potency entry in test [1], in test [2], in test [3], in test [4], in [5] and in test [6] was “inactive” each time. For the same compound, the Potency entry in test [8] and in test [9] was “inactive” throughout. Besides, the call in [7] and in test [10] was inactive.
For the compound `CC[C@@H](C)CCCCC(=O)N[C@@H](CCNCS(=O)(=O)O)C(=O)N[C@H](C(=O)N[C@@H](CCNCS(=O)(=O)O)C(=O)N[C@H]1CCNC(=O)[C@H]([C@@H](C)O)NC(=O)[C@H](CCNCS(=O)(=O)O)NC(=O)[C@H](CCNCS(=O)(=O)O)NC(=O)[C@H](CC(C)C)NC(=O)[C@@H](CC(C)C)NC(=O)[C@H](CCNCS(=O)(=O)O)NC1=O)[C@@H](C)O` (X3-[Dab(CH2SO3H)]T[Dab(CH2SO3H)][Dab][Dab(CH2SO3H)][dL]L[Dab(CH2SO3H)][Dab(CH2SO3H)]T; lactam 4-C), the Potency entry in test [1], in test [2], in test [3], in test [4], in [5] and in test [6] was “inactive” in each case. Besides, the Potency entry in test [8] and in test [9] was “inactive” each time. Moreover, the compound was classed as inactive in test [7] and in test [10].
For the compound `CCOC(=O)COc1ccc2c(=O)cc(-c3ccccc3)oc2c1`, the Potency entry in test [1], in [2], in test [3], in test [4], in [5] and in test [8] was “inactive” in each case. Further, the Potency entry in [9] is “inactive”. Also, the Potency in [6] was 7.5 µM (active). The call in test [7] and in test [10] was inactive.
With `CO/N=C(\C(=O)N[C@@H]1C(=O)N2C(C(=O)[O-])=C(C[n+]3ccc(N)n3CCO)CS[C@H]12)c1csc(N)n1`, the Potency entry in test [1], in [2], in [3], in test [4], in test [5] and in test [6] was “inactive” throughout. In [8], the Potency result is “inactive”. Moreover, the call in test [7] and in test [10] was inactive.
